From PubChem BioAssay
DT40 TDP1 no CPT = qHTS for Inhibitors of human tyrosyl-DNA phosphodiesterase 1 (TDP1): qHTS in cells in absence of CPT | DT40 Tdp1-/- hTDP1 cells, no CPT, ATP luminescence, 48 h | Potency, µM (top dose mostly 46.2 µM), actives largely listed as inhibitors | hit rate 15% among 420,000; note: nearly all actives have a fitted effect of over 55% in size
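Luminescent ATP content (CellTiter-Glo) served as the growth readout. Knockout chicken DT40 cells expressing human TDP1 were exposed to compounds without camptothecin for a minimum 48 hr at 37 °C.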
ELG1 repair inh = ELG1-dependent DNA repair inhibition; hit rate 2.3% among 330,000; Potency, µM (series often up to 46.1 µM), usual class: inhibitors; HEK293T ELG1-luciferase reporter, luminescence, 16 h; DNA damage induced by 5-fluorouridine; note: nearly all actives have a fitted effect of over 55% in size
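5-Fluorouridine DNA damage + compound/DMSO, 2,000 cells/well, 16 h, 37 °C/5% CO2. ONE-Glo, 30 min RT, luminescence. Readout = decrease in reporter signal.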
RORgamma inh = inhibitors of mouse ROR gamma transcriptional activity; AID 2551; P51450; Drosophila S2 Gal4-RORgamma UAS-luciferase reporter, 20 h; Potency, µM (titrated, usually from 53.6 µM), most hits filed as inhibitors; hit rate 5.4% among 310,000; note: nearly all actives have a fitted effect of over 60% in size
Target sequence (P51450 whole entry, looked up, the tested form may be a part): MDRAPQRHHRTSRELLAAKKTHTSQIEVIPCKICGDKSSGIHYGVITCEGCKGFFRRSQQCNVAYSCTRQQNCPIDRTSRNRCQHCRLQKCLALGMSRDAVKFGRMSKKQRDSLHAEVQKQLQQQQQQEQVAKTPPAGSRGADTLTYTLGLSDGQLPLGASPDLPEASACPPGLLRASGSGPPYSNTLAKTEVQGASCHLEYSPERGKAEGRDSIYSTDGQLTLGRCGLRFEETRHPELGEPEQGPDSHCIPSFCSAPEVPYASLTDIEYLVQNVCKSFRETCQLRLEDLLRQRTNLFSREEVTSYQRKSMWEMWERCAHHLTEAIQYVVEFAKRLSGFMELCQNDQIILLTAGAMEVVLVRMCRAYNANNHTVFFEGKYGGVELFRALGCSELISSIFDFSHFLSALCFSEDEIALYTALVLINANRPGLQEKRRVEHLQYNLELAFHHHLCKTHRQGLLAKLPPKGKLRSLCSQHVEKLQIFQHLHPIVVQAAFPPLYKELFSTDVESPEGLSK
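Drosophila S2 cells stably expressing Gal4-DBD/mouse RORγ fusion under metallothionein promoter plus UAS-luciferase; compound 1 h, then 700 uM CuSO4 induction for 20 h at ambient temperature; inhibition read as reduced luminescence.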
VP16 counter = counter-screen for ROR gamma inhibitors: Gal4-VP16 reporter; Drosophila S2 Gal4-VP16 UAS-luciferase, luminescence, 20 h; Potency, µM (top dose mostly 53.6 µM), hits mostly inhibitors; hit rate 3.5% among 310,000;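 note: Gal4-VP16 expression switched on by copper sulfate through the metallothionein promoter; nearly all actives have a fitted effect of over 50% in size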
IL-1B inflam inh = inhibitors of inflammasome signaling (IL-1 beta secretion); THP-1 LPS/ATP IL-1B secretion, AlphaLISA, 16 h; stronger effect = lower value; activity change, % at 57.5 µM; hit rate 4.7% among 360,000; AID 743279; in the data active = activity change below about -50%; inconclusive = mostly about -30% to -49%
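Secreted IL-1B measured by AlphaLISA bead assay after 16 h compound exposure of THP-1 cells; compounds (final up to 57.5 uM) added 1 h before LPS (250 ng/mL) and ATP (1.25 mM) stimulation; lower signal means less secretion.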
DT40 TDP1 CPT = DT40-hTDP1 cell growth loss with CPT; hit rate 12% among 420,000; Potency, µM (titrated, usually from 46.2 µM), hits mostly inhibitors; AID 686979; chicken DT40 Tdp1-/-;hTDP1 cells + 20 nM CPT, ATP luminescence, 48 h; note: nearly all actives have a fitted effect of over 55% in size
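Chicken DT40 Tdp1-/- cells stably complemented with human TDP1 were seeded at 400 cells/well in medium containing 20 nM camptothecin, exposed to pin-transferred compounds, and grown at 37 °C for at least 48 hr. Viability was read as ATP luminescence.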
Numbers stand for hits; - = inactive; ? = inconclusive; . = no result shown; [ ] = dose if it differs, or a comment. The list is not random: actives were taken first. Their share in the collection is about 21%. Unless noted, calls come from the whole dose curve; as a rule, active = well fitted curve in the direction sought with a large enough effect; inconclusive = small, poorly fitted or top-dose-only effect, or another doubt; inactive = no such curve, though single readings can be large; an effect the other way counts as inactive or inconclusive.

SMILES | DT40 TDP1 no CPT | ELG1 repair inh | RORgamma inh | VP16 counter | IL-1B inflam inh | DT40 TDP1 CPT
O=C(c1ccc2c(c1)CCCC2)N1CCN(c2nc3c(F)cccc3s2)CC1 | ? | . | . | . | . | -
Cc1cc(NC(=O)Nc2cccc3ccccc23)no1 | ? | - | - | - | - | 9.2µM
Cc1noc(C)c1C(=O)N1CCC2(CCCN(c3ccccc3)C2)CC1 | ? | . | - | - | . | -
COc1ccc(N2CCN(S(=O)(=O)c3ccc(-c4cc(C(F)(F)F)on4)s3)CC2)cc1 | - | . | . | . | . | -
COc1ccc(/C=N/NC(=S)Nc2cc(C(F)(F)F)ccc2Cl)cc1 | ? | - | 0.35µM | 4µM | - | ?
CCOc1ccccc1NC(=O)c1cc(=O)c2ccccc2o1 | - | - | - | - | - | -
O=C(Nc1ccc(N2CCOCC2)cc1)c1cc(-c2ccncc2)nc2ccccc12 | ? | ? | - | - | - | 21µM
CCC(Cn1nnc2ccccc2c1=O)NC(=O)Nc1ccc(C)cc1C (stereo not drawn) | - | . | . | . | . | -
CN(Cc1cc(Br)cc(Br)c1N)C1CCCCC1 | 9.4µM | . | ? | - | . | ?
O=C(c1nsnc1-c1ccccc1O)N1CCCCC1 | - | - | - | - | - | -
COc1ccccc1N(CC(=O)NC1CCCC1)S(=O)(=O)c1ccc(C)cc1 | - | - | ? | - | - | -
COc1ccccc1NC(=O)CSc1oc(-c2ccc(F)cc2)nc1S(=O)(=O)c1ccc(Br)cc1 | 13µM | . | . | . | . | 21µM
CC1(C(=O)NCc2ccccc2)CCC(=O)N1C1CC1 (stereo not drawn) | - | . | . | . | - | -
COc1ccccc1C(=O)Nc1nnc(-c2ccc(F)cc2)o1 | - | - | 7.9µM | 11µM | - | -
COc1ccc(Nc2ncc3c(n2)CC(c2ccc(C)cc2)CC3=O)cc1 (stereo not drawn) | 8.2µM | ? | - | - | - | ?
CN(/N=C/c1cc(Br)cc(Br)c1O)c1cccc(C(F)(F)F)n1 | 16µM | 7.3µM | - | ? | - | 7.3µM
O=C(COc1ccccc1)NCc1n[nH]c(=S)n1-c1ccccc1 | - | - | - | - | - | -
COC(=O)c1ccc(OC(=O)CCS(=O)(=O)c2ccc(C)cc2)cc1 | - | - | . | . | - | -
O=c1cccc2c1c1cc[nH]c3ccc(=O)n2c31 | 18.4µM | ? | . | . | -71.8 | 9.2µM
COc1cccc(-c2ccc(NC(=O)C3CCCN(Cc4cnn(C(C)C)c4)C3)cc2)c1 (stereo not drawn) | ? | - | - | - | -79 | 23µM
NNC(=O)c1oc2nc(-c3ccc(Cl)cc3)cc(-c3ccccc3)c2c1N | - | 16.4µM | - | - | -81.9 | ?
COc1ccc(C(NC=O)c2cc(OC)c(OC)cc2Br)cc1OC (stereo not drawn) | - | - | - | - | - | -
CCOc1ccccc1N1CCN(C(=O)c2cc(-c3cc(OC)ccc3OC)nc3ccccc23)CC1 | 13µM | 6.5µM | - | - | ? | 23µM
Cc1ccc(N(C(=O)CS(=O)CC(=O)Nc2ccc(F)cc2)C(C)C(=O)NC(C)(C)C)cc1 (stereo not drawn) | - | ? | - | - | - | -
Cc1c(Cl)cccc1NC(=O)CSC(N)=O | 16µM | - | - | -[10 µM] | -92 | 21µM
SMILES | DT40 TDP1 no CPT | ELG1 repair inh | RORgamma inh | VP16 counter | IL-1B inflam inh | DT40 TDP1 CPT
COc1ccc(N2CCN(C(=O)CS(=O)(=O)c3cccc4nsnc34)CC2)cc1 | - | . | . | . | . | -
CCC1(c2ccccc2)NC(=O)N(CC(=O)Nc2ccc3c(C)cc(=O)oc3c2)C1=O (stereo not drawn) | ? | - | . | . | - | ?
CCOc1ncccc1C(=O)N1CCN(S(=O)(=O)c2ccc3ccccc3c2)CC1 | ? | - | - | - | - | 23µM
Cc1ccc(S(C)(=O)=O)cc1C(=O)OCC(=O)N(Cc1ccccc1)Cc1ccccc1 | 16µM | ? | . | . | - | 21µM
COc1ccc(CNC(=O)OC23CN(C(=O)OC(C)C)N(C(=O)OC(C)C)CC2(O)CN(S(=O)(=O)c2ccc(C)cc2)C3)cc1OC (stereo not drawn) | ? | . | . | . | - | ?
Cc1ccc(C)c(N2CCN(C(=O)C3CCCN(S(=O)(=O)c4ccc5c(c4)oc(=O)n5C)C3)CC2)c1 (stereo not drawn) | 12µM | . | . | . | . | 16µM
CCOc1ccccc1NC(=O)CN(CCc1ccccc1)S(=O)(=O)c1ccc(C)cc1 | 16µM | . | . | . | . | ?
Cc1ccn2c(NC(=O)c3ccco3)c(-c3ccccc3)nc2c1 | - | - | - | - | - | -
COc1ccc(C(=S)NCS(=O)(=O)c2ccc(C)cc2)cc1 | ? | - | 16µM | ? | -100 | ?
Cc1ccc(-c2cc(C(=O)N/N=C/c3ccco3)n[nH]2)s1 | ? | - | -[10 µM] | - | - | -
O=C(Nc1cc(Cl)cc(Cl)c1)c1cc(S(=O)(=O)NC2CCCC2)ccc1F | 20.6µM | . | . | . | . | ?
O=C(NCc1ccc(F)cc1)C1CCCN1S(=O)(=O)c1ccc(F)cc1 (stereo not drawn) | - | . | . | . | - | -
O=C(O)CN1C(=O)/C(=C\c2cc(Br)ccc2OCc2ccc([N+](=O)[O-])cc2)SC1=S | - | - | - | - | - | -
Cc1cccc(-c2nc(Cn3c(SCc4cccc(C(F)(F)F)c4)nc4ccncc43)c(C)o2)c1 | ? | . | . | . | . | 14.6µM
Cc1cc(-c2c(C)[nH]n(-c3ccccc3)c2=O)n[nH]1 | 4.1µM | ? | 0.4µM | 1µM | - | 2.9µM
O=C(c1[nH]ncc1-c1cccc(Br)c1)C1CO1 (stereo not drawn) | 1.84µM | ? | ? | ? | -96.2 | 1.64µM
Cc1ccc(OCCCCN(C)Cc2ccccc2)c(Br)c1 | 18µM | - | - | - | -98 | 23µM
c1ccc(C2=Nn3c(Cn4nnc5ccccc54)nnc3SC2)cc1 | - | - | - | - | - | -
CCN(Cc1ccncc1)Cc1ccc2c(c1)CN(C(=O)c1cccc3c(C)c(C)[nH]c13)CCO2 | - | . | . | . | . | -
CCCCCc1cc(=O)oc2c(C(CCN(CC)CC)c3ccc(OC)cc3)c(OC)cc(OC)c12 (stereo not drawn) | ? | - | ? | 8.9µM | ? | 15µM
Cc1cccn2c(=O)c3cc(C(=O)NC(C)c4ccccc4)c(=N)n(CCCn4ccnc4)c3nc12 (stereo not drawn) | ? | - | - | - | -83.5 | ?
O=C(c1ccc2c(c1)N(Cc1cccc(Cl)c1)C(=O)c1ccccc1S2(=O)=O)N1CCCCCC1 | 23.1µM | . | . | . | . | 18.4µM
